# Values without a mark were called inactive. Results filed as inconclusive are left out. Where a call stands in place of a potency, no number is given. Calls of active or inactive are those of the source. Unless noted, the call rests on the fitted dose curve; in most records, active means well fitted curve in the direction sought with a large enough effect in the repeat runs; inconclusive means weak or mixed curves; inactive means no such curve, though single readings can be large; an effect the other way counts as inactive or inconclusive.
# Tests used:
# [1] = qHTS assay to identify small molecule antagonists of the estrogen related receptor (ERR) signaling pathway from Tox21 library - cell viability counter screen (AID 1224834); further: nearly all actives have a fitted effect of over 30% in size; further: potency means the concentration at half of the fitted maximal effect
# In short: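 Cytotoxicity of test substances is gauged in the same ERR cells used for the antagonist screen, after 17.5 h of compound treatment at 37 C, by CellTiter-Fluor fluorescence measured after 30 min.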
# [2] = biological target: Luciferin 4-monooxygenase (Photinus pyralis) (UniProt P08659); assay: qHTS assay to identify small molecule inhibitors of firefly luciferase (AID 1224835); further: nearly all actives have a fitted effect of over 25% in size
# Luciferin 4-monooxygenase (Photinus pyralis), sequence (P08659 whole entry, looked up): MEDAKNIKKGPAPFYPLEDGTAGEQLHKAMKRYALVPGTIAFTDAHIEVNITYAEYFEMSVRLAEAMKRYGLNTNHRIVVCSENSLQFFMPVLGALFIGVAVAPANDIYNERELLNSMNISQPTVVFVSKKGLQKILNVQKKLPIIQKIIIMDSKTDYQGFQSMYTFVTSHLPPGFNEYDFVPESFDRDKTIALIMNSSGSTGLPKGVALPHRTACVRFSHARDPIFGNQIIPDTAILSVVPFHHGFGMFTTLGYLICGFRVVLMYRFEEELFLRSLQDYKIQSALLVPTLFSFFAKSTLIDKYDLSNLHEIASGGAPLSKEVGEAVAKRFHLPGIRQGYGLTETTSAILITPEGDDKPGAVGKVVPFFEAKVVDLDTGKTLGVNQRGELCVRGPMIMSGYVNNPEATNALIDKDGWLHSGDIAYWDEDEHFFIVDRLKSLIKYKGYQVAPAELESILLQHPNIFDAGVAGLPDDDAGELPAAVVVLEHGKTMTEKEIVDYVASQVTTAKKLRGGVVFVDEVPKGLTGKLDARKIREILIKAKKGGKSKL
# In short: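 Biochemical qHTS: compounds run as interplate titrations against purified firefly enzyme, with D-luciferin and ATP each at its KM concentration. Light output recorded by CCD imaging.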
# [3] = biological target: Nuclear receptor subfamily 1 group I member 3 (Homo sapiens) (UniProt Q14994); assay: qHTS assay to identify small molecule antagonists of the constitutive androstane receptor (CAR) signaling pathway (AID 1224838); further: nearly all actives have a fitted effect of over 40% in size; further: potency means the concentration at half of the fitted maximal effect
# Nuclear receptor subfamily 1 group I member 3 (Homo sapiens), sequence (Q14994 whole entry, looked up): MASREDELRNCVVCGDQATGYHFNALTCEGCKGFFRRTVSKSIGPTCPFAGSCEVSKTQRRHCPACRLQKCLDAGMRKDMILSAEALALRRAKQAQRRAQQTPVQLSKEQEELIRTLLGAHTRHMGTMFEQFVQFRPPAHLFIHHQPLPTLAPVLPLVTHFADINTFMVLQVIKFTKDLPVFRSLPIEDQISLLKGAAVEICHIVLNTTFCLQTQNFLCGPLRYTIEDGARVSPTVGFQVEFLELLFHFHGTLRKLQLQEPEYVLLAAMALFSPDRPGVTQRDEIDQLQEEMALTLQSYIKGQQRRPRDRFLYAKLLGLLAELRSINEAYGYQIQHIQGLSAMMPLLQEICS
# In short: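 Compounds were titrated across 15 concentrations onto HepG2 cells double-stably expressing hCAR and a CYP2B6-2.2kb reporter, together with 50 nM CITCO (final). After 24 h at 37 C, luciferase activity was measured by luminescence.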
# [4] = biological target: Nuclear receptor subfamily 1 group I member 3 (Homo sapiens) (UniProt Q14994); assay: qHTS assay to identify small molecule agonists of the constitutive androstane receptor (CAR) signaling pathway (AID 1224839);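 further: HepG2 cells stably carrying human CAR and a CYP2B6 luciferase reporter; nearly all actives have a fitted effect of over 15% in size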
# In short: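 Stable hCAR/CYP2B6-2.2kb HepG2 line in DMEM with 10% FBS; compounds (15 concentrations) and 0.75 uM PK11195 final, 24 h at 37 C/5% CO2, then ONE-Glo luminescence after 30 min.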
# [5] = qHTS assay to identify small molecule agonists of the estrogen related receptor signaling pathway with the pleiotropic PPARgamma coactivator (PGC) from Tox21 10K library (AID 1224842); further: nearly all actives have a fitted effect of over 15% in size
# In short: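 PGC/ERR reporter cell line, 2,000 cells per well, incubated 6 h at 37 C before 23 nL compound in DMSO was added. After 18 h at 37 C, One-Glo luminescence read following 30 min at room temperature.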
# [6] = qHTS assay to identify small molecule agonists of H2AX (AID 1224845; active means well fitted activation curve with a large enough effect in the signal ratio in the repeat runs, not every such curve was filed as active; the % refers to the signal ratio)
# In short: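 Wild-type CHO-K1 cells, plated overnight, exposed 3hr at 37C to 15 concentrations (0.76% DMSO final). Lysed, then HTRF anti-pH2AX (S139) cryptate and anti-H2AX-d2 antibodies, 24 hr room temperature; 665/620 nm emission read.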
# [7] = qHTS assay to identify small molecule agonists of H2AX - cell viability counter screen (AID 1224847; calls by dose curve; further: top concentration of the series differs between compounds; nearly all actives have a fitted effect of over 30% in size)
# In short: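 Viability of CHO-K1 (wild type) cells after 3 hr compound exposure was measured by CellTiter-Glo luminescence.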
# [8] = qHTS assay to identify small molecule antagonists of the estrogen related receptor (ERR) signaling pathway from Tox21 library (AID 1224848); further: nearly all actives have a fitted effect of over 50% in size; further: potency means the concentration at half of the fitted maximal effect
# In short: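 Luminescent reporter read-out (ONE-Glo) from NTP's ERR cell line after 18 h treatment at 37 C with DMSO-dissolved Tox21 compounds; cells pre-plated 6 h beforehand at 2,000 per well.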
# [9] = qHTS assay to identify small molecule agonists of the estrogen related receptor (ERR) signaling pathway from Tox21 library (AID 1224849; calls by dose curve; further: nearly all actives have a fitted effect of over 15% in size); settings: ERR reporter cell line, ONE-Glo luciferase, 18 h; at 92.4 µM (top of the series) unless noted
# In short: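 Agonist signal is luciferase luminescence from an ERR reporter cell line treated 18 h at 37 C with DMSO-dissolved compounds, read 30 min after ONE-Glo addition at room temperature.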
# [10] = qHTS RealTime-Glo MT Cell Viability Assay in HepG2 cells - 24 hour (AID 1224867); further: nearly all actives have a fitted effect of over 50% in size
# In short: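 Luminescence read-out: viable HepG2 cells reduce a prosubstrate to a NanoLuc substrate, giving a signal proportional to live cell number. Reads taken at 0, 8, 16, 24, 32 and 40 h of compound exposure at 37 C.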
# [11] = A CellTox Green Cytotoxicity Assay to monitor cytotoxicity in HEK293 cells - 0 hour (AID 1224869); further: nearly all actives have a fitted effect of over 50% in size
# In short: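 Cytotoxicity was tracked continuously in HEK293 cells by a DNA-binding dye excluded from viable cells. Compounds were transferred in DMSO 5 h after seeding; fluorescence was recorded at intervals up to 40 h.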
# [12] = qHTS RealTime-Glo MT Cell Viability Assay in HepG2 cells - 40 hour (AID 1224870); further: nearly all actives have a fitted effect of over 50% in size; further: potency means the concentration at half of the fitted maximal effect
# In short: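 HepG2 cells (600/well) mixed with RealTime-Glo MT reagent, settled 5 h at 37 C/5% CO2 before compound addition. Nonlytic NanoLuc luminescence from viable-cell prosubstrate reduction read repeatedly during 40 h treatment at 37 C.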
# [13] = qHTS assay to identify small molecule agonists of the constitutive androstane receptor (CAR) signaling pathway - cell viability counter screen (AID 1224836); further: nearly all actives have a fitted effect of over 45% in size
# In short: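 Fluorescence from CellTiter-Fluor indicates live cells after 23 h exposure. The human hepatoma line expresses hCAR and a CYP2B6-2.2kb reporter. Incubation medium contains 0.75 uM PK11195 (final).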
# [14] = qHTS assay to identify small molecule antagonists of the estrogen related receptor signaling pathway with the pleiotropic PPARgamma coactivator (PGC) from Tox21 10K library - cell viability counter screen (AID 1224840; active means well fitted cell-killing curve with a large enough effect in the repeat runs, not every such curve was filed as active; further: nearly all actives have a fitted effect of over 40% in size)
# In short: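 Step one, plate 2,000 PGC/ERR cells per well; step two, incubate 6 h at 37 C/5% CO2; step three, pin-transfer compounds; step four, incubate 17.5 h; step five, add CellTiter-Fluor and read fluorescence after 30 min.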
# [15] = biological target: Thyrotropin receptor (Homo sapiens) (UniProt P16473); assay: qHTS assay to identify small molecule agonists of the thyroid stimulating hormone receptor (TSHR) signaling pathway (AID 1224843; calls by dose curve; further: nearly all actives have a fitted effect of over 45% in size)
# Thyrotropin receptor (Homo sapiens), sequence (P16473 whole entry, looked up): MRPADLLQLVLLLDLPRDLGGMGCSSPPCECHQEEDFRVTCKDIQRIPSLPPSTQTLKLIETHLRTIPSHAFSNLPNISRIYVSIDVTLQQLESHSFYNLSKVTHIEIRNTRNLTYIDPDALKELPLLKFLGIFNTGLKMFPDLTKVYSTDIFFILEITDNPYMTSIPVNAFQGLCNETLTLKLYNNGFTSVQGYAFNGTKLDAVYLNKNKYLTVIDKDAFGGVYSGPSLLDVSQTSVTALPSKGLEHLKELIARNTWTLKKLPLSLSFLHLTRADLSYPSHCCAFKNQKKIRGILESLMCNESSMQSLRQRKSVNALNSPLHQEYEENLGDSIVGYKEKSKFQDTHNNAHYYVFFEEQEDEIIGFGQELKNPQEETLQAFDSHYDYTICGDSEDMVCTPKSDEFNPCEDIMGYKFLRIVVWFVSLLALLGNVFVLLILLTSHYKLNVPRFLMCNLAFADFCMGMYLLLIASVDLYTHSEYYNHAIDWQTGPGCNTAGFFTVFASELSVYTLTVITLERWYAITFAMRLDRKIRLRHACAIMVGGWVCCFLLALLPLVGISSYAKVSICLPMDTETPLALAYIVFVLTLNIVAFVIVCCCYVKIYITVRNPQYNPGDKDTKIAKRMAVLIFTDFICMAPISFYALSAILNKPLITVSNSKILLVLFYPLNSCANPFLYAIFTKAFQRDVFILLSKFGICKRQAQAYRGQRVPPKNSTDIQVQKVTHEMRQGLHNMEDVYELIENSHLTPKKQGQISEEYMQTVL
# In short: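 Steps: seed 800 TSHR-HEK293 cells per well; add test compound and hold 30 min at ambient temperature; dispense cAMP-d2 then anti-cAMP cryptate; incubate 1 h at ambient; measure fluorescence intensity.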
# [16] = qHTS assay to identify small molecule agonists of the hypoxia (HIF-1) signaling pathway - cell viability counter screen (AID 1224844; calls by dose curve; further: nearly all actives have a fitted effect of over 50% in size)
# In short: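 Tox21 10K compounds were added to HRE-bla ME-180 cells (0.5% dialyzed FBS) and incubated 17 hrs at 37C; ATP-based CellTiter-Glo luminescence then reported cell viability in the same wells.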
# [17] = qHTS RealTime-Glo MT Cell Viability Assay in HEK293 cells - 32 hour (AID 1224868); further: nearly all actives have a fitted effect of over 50% in size; further: potency means the concentration at half of the fitted maximal effect
# In short: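 Nonlytic real-time viability readout: viable cells convert prosubstrate to NanoLuc substrate, giving luminescence proportional to live cell number. HEK293, 600 cells/well, compound added after 5 h, continuous culture at 37 C.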
# [18] = qHTS assay to identify small molecule agonists of the hypoxia (HIF-1) signaling pathway (AID 1224846; active means well fitted activation curve with a large enough effect in the signal ratio in the repeat runs, not every such curve was filed as active; the % refers to the signal ratio)
# In short: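 Steps: seed ME-180 HRE-bla cells (2,000/well, 0.5% dialyzed FBS); incubate 5 hrs at 37C; pin-transfer compounds or DMSO; incubate 17 hrs; add LiveBLAzer B/G substrate CCF4-AM; measure reporter activation by FRET.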
# [19] = qHTS assay to identify small molecule antagonists of the constitutive androstane receptor (CAR) signaling pathway - cell viability counter screen (AID 1224837); further: nearly all actives have a fitted effect of over 45% in size
# In short: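 Multiplexed cytotoxicity read-out for the CAR antagonist screen: double-stable HepG2-CYP2B6-hCAR cells co-treated with 50 nM CITCO (final) and compound over 15 concentrations, incubated 23 hr, then assessed by CellTiter-Fluor fluorescence.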
# [20] = qHTS assay to identify small molecule antagonists of the estrogen related receptor signaling pathway with the pleiotropic PPARgamma coactivator (PGC) from Tox21 10K library (AID 1224841; call rule not given here)
# In short: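 Antagonism in this quantitative HTS is taken from loss of luciferase signal in PGC/ERR cells. Cells (2,000/well) are treated with compounds in DMSO after a 6 h settling period and read by One-Glo luminescence after 18 h.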
structure (smiles),measurement,setting,value
Cc1c(C)n(CCN(C)C)c2ccc(C(=O)OCCN(C)C)cc12,Potency,[1],inactive
same,Potency,[2],inactive
same,Potency,[3],29.8 µM (active)
same,Potency,[4],inactive
same,Potency,[5],inactive
same,outcome,[6],inactive
same,Potency,[7],inactive
same,Potency,[8],inactive
same,"activity change, positive = activation",[9],-20.1% [at 42.5 µM]
same,outcome,[10],inactive
same,Potency,[11],inactive
same,Potency,[12],inactive
NC(CS)C(=O)O (stereo unspecified),Potency,[1],inactive
same,Potency,[2],inactive
same,outcome,[13],inactive
same,outcome,[14],inactive
same,outcome,[15],inactive
same,Potency,[16],inactive
same,outcome,[6],inactive
same,outcome,[10],inactive
same,Potency,[17],inactive
same,Potency,[11],inactive
same,Potency,[12],inactive
CC(=O)N[C@@H](CCC(N)=O)C(=O)O,Potency,[1],inactive
same,Potency,[2],inactive
same,outcome,[13],inactive
same,Potency,[4],inactive
same,outcome,[14],inactive
same,Potency,[16],inactive
same,outcome,[6],inactive
same,outcome,[18],inactive
same,Potency,[7],inactive
same,outcome,[10],inactive
same,Potency,[17],inactive
same,Potency,[11],inactive
same,Potency,[12],inactive
NC(=O)c1ncn([C@@H]2O[C@H](CO)[C@@H](O)[C@H]2O)c1N,Potency,[1],inactive
same,Potency,[2],inactive
same,Potency,[3],inactive
same,Potency,[4],inactive
same,outcome,[15],inactive
same,Potency,[16],inactive
same,outcome,[6],inactive
same,outcome,[18],inactive
same,outcome,[10],inactive
same,Potency,[17],inactive
same,Potency,[11],inactive
CCCc1ccc(N)cc1,Potency,[1],inactive
same,outcome,[13],inactive
same,outcome,[19],inactive
same,Potency,[3],inactive
same,Potency,[4],inactive
same,outcome,[14],inactive
same,outcome,[15],inactive
same,Potency,[16],inactive
same,outcome,[6],inactive
same,outcome,[18],inactive
same,Potency,[7],inactive
same,outcome,[10],inactive
same,Potency,[17],inactive
same,Potency,[11],inactive
same,Potency,[12],inactive
COC[C@H](c1ccc(C(F)(F)F)cc1)N1CCN(C2(C)CCN(C(=O)c3c(C)ncnc3C)CC2)C[C@H]1C,Potency,[1],inactive
same,outcome,[13],inactive
same,outcome,[19],inactive
same,Potency,[3],inactive
same,Potency,[4],inactive
same,Potency,[20],inactive
same,Potency,[5],inactive
same,outcome,[15],inactive
same,Potency,[16],inactive
same,outcome,[6],inactive
same,outcome,[18],inactive
same,Potency,[8],inactive
same,"activity change, positive = activation",[9],-5.81% [at 42.5 µM]
same,outcome,[10],inactive
same,Potency,[17],inactive
same,Potency,[11],inactive
same,Potency,[12],inactive
CC(C)c1cccc(O)c1,Potency,[1],inactive
same,outcome,[13],inactive
same,outcome,[19],inactive
same,Potency,[3],inactive
same,Potency,[4],inactive
same,outcome,[14],inactive
same,Potency,[20],inactive
same,Potency,[5],inactive
same,outcome,[15],inactive
same,Potency,[16],inactive
same,outcome,[6],inactive
same,outcome,[18],inactive
same,Potency,[8],inactive
same,"activity change, positive = activation",[9],1.69%
same,outcome,[10],inactive
same,Potency,[17],inactive
same,Potency,[11],inactive
CN(C)C(=O)C(CCN1CCC(O)(c2ccc(Cl)cc2)CC1)(c1ccccc1)c1ccccc1,Potency,[1],26.6 µM (active)
same,Potency,[2],inactive
same,Potency,[20],inactive
same,Potency,[5],inactive
same,outcome,[6],inactive
same,Potency,[7],inactive
same,Potency,[8],21.1 µM (active)
same,"activity change, positive = activation",[9],-39.4% [at 42.5 µM]
same,Potency,[17],10.7 µM (active)
same,Potency,[11],inactive
same,Potency,[12],23.9 µM (active)
C1CCCCCCCCCCC1,"viability change, negative = cytotoxic",[1],0.43% [at 19 µM]
same,"activity change, negative = inhibition",[2],-7.22% [at 23.6 µM]
same,"viability change, negative = cytotoxic",[13],-17.1% [at 19 µM]
same,"viability change, negative = cytotoxic",[14],11% [at 19 µM]
same,activation,[5],0.749% [at 19 µM]
same,activation,[15],-4.17% [at 19 µM]
same,"activity change, negative = cytotoxicity",[16],3.97% [at 15.8 µM]
same,activation (H2AX phosphorylation),[6],1.29% [at 31.6 µM]
same,activation,[18],0.351% [at 15.8 µM]
same,"activity change, negative = cytotoxicity",[7],0.456% [at 31.6 µM]
same,"activity, negative = inhibition",[8],-2.47% [at 19 µM]
same,"activity change, positive = activation",[9],-0.61% [at 19 µM]
same,"activity change, negative = cytotoxicity",[10],3.08% [at 15.8 µM]
same,cytotoxicity,[11],-14.8% [at 15.8 µM]

# — PubChem BioAssay (Tox21)
